NALP3 yeast inh = NALP3 inflammasome inhibitors in reconstituted yeast, primary screen, luminescence, uHTS | Yeast reconstituted NLRP3/ASC/caspase-1, beta-gal luminescence, 24 h | inhibition, % at 10 µM | 330,000 tested, 0.39% active | AID 2825, 2010;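 active means inhibition of 50% or more; inactive means inhibition below 50%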;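 further: plate controls were induced DMSO wells for no effect and uninduced yeast grown without galactose for full effect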
tim10-1 inh = growth inhibitors of tim10-1 mutant yeast, primary screen, luminescence, uHTS; AID 463190, 2010; S. cerevisiae tim10-1 ts strain growth, BacTiter-Glo, 24 h; inhibition, % at 20 µM; 330,000 tested, 2.2% active;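 active means inhibition of at least 40%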;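 further: mutant grown at 25 °C; 0% = DMSO wells with yeast and 100% = wells holding no yeast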
NALP1 inh = NALP1 inflammasome inhibitors in reconstituted yeast, colorimetric, S. cerevisiae, triplicate retest; S. cerevisiae NALP1/ASC/caspase-1 growth, X-gal OD620, 72 h; inhibition, % at 10 µM; 280,000 tested, 0.61% active; in the data active means inhibition mostly above about 24%, no sharp cut-off; inactive means mostly below about 32%
tim23-1 inh = growth inhibitors of tim23-1 mutant yeast, primary screen, luminescence, uHTS; 330,000 tested, 1.3% active; S. cerevisiae tim23-1 growth, BacTiter-Glo luminescence, 24 h; inhibition, % at 20 µM;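 active means growth inhibition of the mutant yeast at or above 50%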;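 further: temperature-sensitive mutant grown at 25 °C; plate controls were DMSO-treated mutant yeast for no effect and medium wells lacking yeast for full effect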
TIM10 inh = growth inhibitors of isogenic TIM10 control yeast, primary screen, counter-screen for tim10-1 yeast inhibitor project, luminescence, uHTS; 330,000 tested, 1.4% active; inhibition, % at 10 µM; AID 463195, 2010; S. cerevisiae TIM10 strain growth, BacTiter-Glo luminescence, 24 h;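 active means inhibition of 40% or more at the single tested concentration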;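 further: wild-type TIM10 isogenic control strain grown at permissive 25 °C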
tim10-1 conf = growth inhibitors of tim10-1 mutant yeast, confirmation, single concentration, luminescence, S. cerevisiae; shares compounds with tim10-1 inh; S. cerevisiae tim10-1 ts strain growth, BacTiter-Glo, 24 h; inhibition, % at 20 µM; 7,400 tested, 56% active; AID 463213, 2010;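 active means inhibition of yeast growth at or above a set limit in either of two repeat tests at 20 µM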;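 further: tim10-1 mutant grown at permissive 25 °C to find synthetic lethal compounds; 0% = DMSO yeast wells and 100% = medium wells without yeast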
* = called active by the depositor; . = no result given. Compounds with a hit are over-represented: about 4% of the library has one in this group of screens.

SMILES	NALP3 yeast inh	tim10-1 inh	NALP1 inh	tim23-1 inh	TIM10 inh	tim10-1 conf
Cc1ccc(-c2nc3ccc(Cl)cc3n2OC(C)C(=O)O)cc1 (centres undefined)	14	9	-1	10	14	.
CC(C)CC1NC(=O)N(CC(=O)Nc2cccc(Br)c2)C1=O (centres undefined)	-4	-8	.	-7	-11	.
Cc1ccc(-n2c(CNc3ccc(C)c(Cl)c3)n[nH]c2=S)cc1	27	41*	4	42	38	9
CCC1CCC(C(=O)NC(C(=O)NCCCN2CCCCC2C)C(C)C)CC1 (centres undefined)	-1	4	2	3	5	.
COc1cc(/C=C2\SC(=S)N(Nc3ccccc3)C2=O)ccc1O	-15	51*	-4	29	31	20
COc1ccc2[nH]cc(C=O)c2c1	7	8	11	-10	8	.
CC(C)CCN(C(=O)CCCSc1nc2ccccc2[nH]1)c1c(N)n(Cc2ccccc2)c(=O)[nH]c1=O	2	-16	.	-7	-26	.
Cc1cc(SCC(=O)N/N=C/c2ccco2)nc2ccccc12	6	40*	6	28	3	15
CCCCn1c(O)c(/C=C2\C=NN=C2c2ccccc2)sc1=S	-1	38	29	29	9	.
Cc1ccc(OCCN2CCN(c3ncnc4sc(C)c(C)c34)CC2)cc1	13	47*	-5	36	33	31
O=C1CN(CC(=O)Nc2cccc(Cl)c2Cl)c2ccccc2N1	4	11	-6	9	6	.
CCN(CC)S(=O)(=O)c1ccc2oc(C(=O)N3CCc4ccccc4C3)c(C)c2c1	0	43*	43	34	5	30*
CCC(CC)c1nnc(NC(=O)COc2ccc3c(c2)OCO3)s1	0	-15	-3	30	26	.
Cc1ccnc(SCCn2c(N3CCC(C)CC3)nc3c2c(=O)n(C)c(=O)n3C)n1	13	45*	.	32	30	28
COc1ccc(CC(=O)NCCc2ccc(Cl)cc2Cl)cc1	6	40*	-3	28	-21	17
Cc1ccc(/C=N/c2sc(Cc3ccccc3)c(C)c2C(N)=O)o1	11	48*	36	49	33	46*
Cc1ccccc1NC(=O)c1ccc(F)c(S(=O)(=O)N2CCN(c3ccccn3)CC2)c1	6	41*	5	44	33	39*
CCOC(=O)[C@H]1[C@H]2COc3ccc(Cl)cc3[C@@H]2N2C(=O)c3ccc(Cl)cc3NC(=O)[C@@]12C	9	10	.	16	1	.
COC(=O)c1cc(S(=O)(=O)NCc2cccs2)c[nH]1	4	-9	1	3	16	.
c1coc(CN(Cc2ccco2)c2ncnc3c2oc2ccccc23)c1	7	16	4	-28	-1	.
CCOC(=O)C1CCCN(C(=O)Cn2sc3nc(C)cc(C)c3c2=O)C1 (centres undefined)	-6	41*	15	7	3	30
COc1ccccc1CNC(=O)Nc1cccs1	13	22	3	18	28	.
CCSc1ccc2c(c1)N(CCCN1CCN(C)CC1)c1ccccc1S2	26	42*	.	24	17	31*
Cn1nc(C(F)(F)F)c(-c2ccc(Br)cc2)c1NC(=O)c1ccco1	13	40*	.	32	3	14
Brc1cccc(-c2nnc(SCc3ccon3)n2-c2ccccc2)c1	10	41*	14	45	26	15
SMILES	NALP3 yeast inh	tim10-1 inh	NALP1 inh	tim23-1 inh	TIM10 inh	tim10-1 conf
COCCNC(=S)N1CCN(c2nc(-c3ccccc3)cs2)CC1	18	41*	13	38	10	32*
CCCOc1ccccc1OCC(=O)Nc1ccc(S(=O)(=O)N2CCCCC2)cc1	14	41*	.	31	7	32*
Cc1c(Cc2ccccc2)sc(/N=C/c2ccc3ccccc3c2)c1C(N)=O	.	.	21	.	.	.
COc1cc(OC)nc(Oc2ccc(N)c(C)c2)n1	-24	16	-9	19	0	.
CCOC(=O)c1c(OCC)[nH]c2c1cc(O)c1ccccc12	-1	43*	3	41	37	41*
COc1ccc(NC(=O)C2CCCN(c3ncccn3)C2)cc1 (centres undefined)	22	-7	-21	-4	-2	.
CN(Cc1c(F)cccc1Cl)C(=O)C1=CC=CN2CCS(=O)(=O)N=C12	14	-18	.	-8	-1	.
NC(=O)C1CCN(C2CC(=O)N(c3ccc(F)c(Cl)c3)C2=O)CC1 (centres undefined)	17	53*	2	45	35	50*
CCCC(=O)Nc1nc2ccc(OCC)cc2s1	-7	42*	4	45	20	21
Brc1cc(Cc2nnc(-c3ccccc3)o2)c(Br)s1	5	7	22	14	6	.
O=C(NCc1ccco1)c1ccc([N+](=O)[O-])o1	12	42*	14	29	-7	28
Cc1ccc(S(=O)(=O)N(C(=N)N)c2nc(N(C)C)nc(N(C)C)n2)cc1	-7	-1	14	2	5	.
COc1cc(C)c(Br)cc1S(=O)(=O)NCc1cccs1	-6	40*	31	40	32	32*
N/C(=N\OC(=O)c1cccnc1)c1ccccc1Cl	10	6	-4	13	20	.
S=C(NCCc1ccccc1)Nc1ccc(Nc2ccccc2)cc1	29	52*	-3	47	26	34*
Cc1c(/C=N/NC(=O)CNc2ccccc2)c2ccccn2c1C(=O)c1ccccc1	13	40*	30	29	11	19
COc1ccc(Cl)cc1NC(=O)CSc1nnc(COc2ccccc2)n1C	11	46*	5	20	16	17
O=C(Nc1ccccc1)N1N=CCC1c1ccccc1 (centres undefined)	7	23	4	15	-2	.
Cc1cc(O)c(C(=O)/C=C/c2ccccc2Br)c(=O)o1	18	46*	4	35	23	11
Cc1nc2ccccc2n1C(=O)N(C)C	7	-2	-4	0	-24	.

Compound activity: PubChem, Sanford-Burnham Center for Chemical Genomics
